# Data from PubChem BioAssay (NCI).
# This is part of a sample that, as a whole, favours compounds with a hit. Of some 83,000 tested, about 20% had one in any assay.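 Values shown are percent growth following 48 h exposure of cells in 96-well plates to a single concentration of compound; below 10 was considered active.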 Calls of active or inactive are those of the source.
# Tested on: KM12 colon
# Assay: NCI-60 one-dose screen, 48 h (100 = growth as untreated, 0 = no growth, -100 = all killed)
# Settings: 10 µM unless noted
# Procedure: Growth inhibition of the KM12 human tumor cell line is measured as a screen for anti-cancer activity. Cells are grown in 96 well plates and exposed to the test compound for 48 hours. Compounds are tested at a single concentration, which is 10^-5 M for most compounds. The reported endpoint is percent growth (GI% or GIPRCNT), where numbers from 0 - 100% represent growth inhibition, and numbers from -100% - 0 represent cell death. For example, a value of 40 represents 60% growth inhibition. A value of 0 means no net growth occurred over the course of the experiment. A value of -40 indicates 40% of cells at the beginning of the experiment died by the end of the experiment. A value of -100 means all cells are dead at the end of the experiment.
# NCI-60 Human Tumor Cell Lines Screen was performed using the standard one-dose NCI protocol, which is described in more detail at https://dtp.cancer.gov/discovery_development/nci-60/default.htm.
# Compounds with GIPRCNT values below 10 were considered active. Activity score was based on GIPRCNT using the following formula: […]
# Score is 0 for GIPRCNT values of 100 or above, 50 for GIPRCNT values of 0, and 100 for GIPRCNT values of -100.
row,Compound,growth
1,O=C(N=c1oc2ccccc2cc1-c1cc2ccccc2[nH]1)Nc1ccc(Cl)cc1,99.2% (inactive)
2,COc1ccn2c(C(C)=O)cc(C(=O)c3ccc4c(c3)Sc3ccccc3N4)c2c1,7.27% (active)
3,COc1ccc(-c2nn(C(=O)c3cc(OC)c(OC)c(OC)c3)c3cc(N)ccc23)cc1,12.4% (inactive)
4,c1ccc(OCc2nnc(-c3ccc(Oc4ccccc4)cc3)o2)cc1,93.7% (inactive)
5,CCOC(=O)/C(C#N)=C\Nc1ccc2ncnc(Nc3ccc(Cl)cc3Cl)c2c1,79.1% (inactive)
6,C=C1CC[C@@]2(C#N)[C@H]3[C@H](CC[C@@H]2C)[C@@H](C)C[C@@H](CC(C)(C)C#N)[C@H]13,35.7% (inactive)
7,O=c1cc(SCc2ccccc2)nc[nH]1,94.8% (inactive)
8,O=C(CCc1nnc(-c2c(Cl)cccc2Cl)o1)c1nc2ccccc2[nH]1,28.7% (inactive)
9,COc1cc(CCC[P+](c2ccccc2)(c2ccccc2)c2ccccc2)c(OC)c2c1OCO2,6.93% (active)
10,O=C(O)CCC/C=C\C[C@H]1C=CC(=O)/C1=C/C[C@@H](O)CCc1cccc(C(F)(F)F)c1,-47% (active)
11,CCc1ccc(Oc2c(-c3ccc(OCCc4cccc(C(F)(F)F)c4)cc3O)n[nH]c2C(F)(F)F)cc1,46.4% (inactive)
12,O=C(O)CCC(=O)Nc1nnc(-c2ccccc2)s1,103% (inactive)
13,COC(=O)/C=C1\S/C(=N\Nc2ccc([N+](=O)[O-])cc2[N+](=O)[O-])N(C2CCCCC2)C1=O,45.9% (inactive)
14,C=C1C(=O)O[C@H]2[C@H]1CC/C(COC(=O)CCSSCCC(=O)OC/C1=C/CC[C@@]3(C)O[C@H]3[C@H]3OC(=O)C(=C)[C@@H]3CC1)=C\CC[C@@]1(C)O[C@@H]21,51.6% (inactive)
15,CN(C(=O)NCc1cccc(F)c1Cl)[C@H](COC(=O)Nc1cc2ccccc2cn1)CC(O)CO (stereo not given in full),104% (inactive)
16,COc1ccc2[nH]c(-c3ccccc3)c(/C=C(\C#N)S(=O)(=O)c3ccccc3)c2c1,33.4% (inactive)
17,Cc1ccc(-c2cnc3sc(C(=O)NCCc4ccccc4)c(C)n23)cc1,96% (inactive)
18,O=C(O)C(c1ccccc1)N1C(=O)CSC1=S (stereo not given),102% (inactive)
19,COC(=O)Nc1ccc(-c2nc(-c3cccc(OC)c3)c(-c3ccnc(Br)c3)[nH]2)cc1,48% (inactive)
20,CCN(CC)Cc1cc(Nc2c3ccc(Cl)cc3nc3ccc(OC)cc23)ccc1O,40.6% (inactive)

row,Compound,growth
1,NC[C@@H]1O[C@H](O[C@@H]2[C@@H](CO)OC(O[C@@H]3[C@@H](O)[C@H](N)C[C@H](N)[C@H]3OC3O[C@H](CN)[C@@H](O)[C@H](O)[C@H]3N)[C@@H]2O)[C@H](N)[C@@H](O)[C@@H]1O (stereo not given in full),110% (inactive)
2,c1ccc2cc(C[n+]3ccn(CCCCCCn4cc[n+](Cc5ccc6ccccc6c5)c4)c3)ccc2c1,41.2% (inactive)
3,NS(=O)(=O)c1ccc(-n2nc(-c3ccc(Cl)cc3)c3ccccc3c2=O)cc1,97.1% (inactive)
4,Cc1ccc(C(=O)NCCNc2nccc(-c3c(-c4cccc(F)c4)nc4sccn34)n2)cc1,77.5% (inactive)
5,CCCC1CCC(O)(C(C)(O)C(=O)NC2C(=O)N3NCCCC3C(=O)N(O)C(C)C(=O)N3NCCCC3C(=O)N3NCC(O)CC3C(=O)NC(C)C(=O)OC2C(C)C)OC1CC (stereo not given),-88.5% (active)
6,C#C[C@]1(O)CC[C@H]2[C@@H]3CC=C4c5sc(Nc6ccccc6)nc5CC[C@]4(C)[C@H]3CC[C@@]21C,13.1% (inactive)
7,CCOc1cccc(NC2=C(Br)C(=O)C(C)=C(C)C2=O)c1,106% (inactive)
8,O=C(CCN1C(=O)/C(=C/c2ccc(O)cc2)SC1=S)Nc1ccc(Cl)cc1,97.7% (inactive)
9,Cc1cccc2c3c(sc12)C(c1ccc(Cl)cc1)C(C#N)=C(/N=C/c1ccc(Cl)cc1)O3 (stereo not given),9.86% (active)
10,N[C@@H](Cc1ccccc1)[C@@H](O)C(=O)NCc1ccc(F)cc1,102% (inactive)
11,CC1CN(C2CCCCC2)C(=S)N(c2ccccc2)C1=O (stereo not given),97.3% (inactive)
12,CNC(C)[C@H]1CCC2C3CCC4C[C@@H](N(C)C(=O)c5ccccc5)CC[C@]4(C)C3CC[C@@]21C (stereo not given in full),15.4% (inactive)
13,CCOC(=O)c1cn2ncnc(Oc3ccc(NC(=O)NCCN(CC)CC)c(Cl)c3)c2c1C,96.4% (inactive)
14,COc1ccc2c(c1OC)C(=O)O[C@H]2[C@H]1c2c(cc3c(c2OC)OCO3)CCN1C,95.2% (inactive)
15,NCCCNc1nc2ccccc2c2c(=O)c3cc(C(F)(F)F)ccc3sc12,-76.7% (active)
16,CN1CCN(Cc2ccc(NC(=O)c3ccc(C(C)(C)C)c(C#Cc4cnc5cccnn45)c3)cc2C(F)(F)F)CC1,-80.8% (active)
17,Cc1cccc2c3c(sc12)C(c1ccc(F)cc1)C(C#N)=C(N)O3 (stereo not given),2.86% (active)
18,O=c1c2cc(F)ccc2sc2c(NCCCNCCO)nc3ccc(F)cc3c12,24.9% (inactive)
19,Cc1cc(O)c(C2=NN(c3ccc(S(N)(=O)=O)cc3)C(c3ccccc3O)C2)cc1Cl (stereo not given),-60.4% (active)
20,NC(=O)C1(Nc2ccc(Br)cc2)CCCC1,109% (inactive)
